Consider 38 molecules from PubChem BioAssay AID504727 (Broad Institute, 2011).

Active and inactive are the calls of the source.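 Rule for the calls: active = fitted half-maximal concentration AC50 at or below ten times the highest valid tested dose, with signal falling as DNA is displaced (actives reach about 34 µM in these data); inconclusive = flat fit at moderate signal loss, or poor fit quality; inactive = the rest, including signal rising instead of falling.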

The nature of the test: acridine orange-DNA binding displacement – biochemical, fluorescence polarization, cherry-picked samples, set 2, artefact control for KSHV LANA DNA-binding inhibitor project, dose response (AID 504727).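 For activity change, negative = DNA displacement: 0% = median of neutral control wells and -100% = mitoxantrone positive control wells.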 Conditions: series mostly up to 35 µM; activity change, negative = DNA displacement: at the top concentration. (In general: Fluorescence polarisation rises when a labelled molecule tumbles more slowly, as on binding a larger partner.)
In the case of `Cc1ccc(C)c(N2CCN(C(=O)c3cc4ccccn4n3)CC2)c1`, the “activity change, negative = DNA displacement” value (shortened to “activity change”) is -11.2% (inactive). Still for that read-out and setting: the result for `Nc1cc(N)nc(SCC(=O)N2CCCCC2)n1` reads 3.31% (inactive). Regarding `Nc1ccc2c(O)cc(S(=O)(=O)O)cc2c1`, the “activity change” value was 0% (inactive). As for `Cn1c(=O)c(NCCc2ccccc2)c2c3c(cccc31)C(=O)c1ccccc1-2`, the AC50 (in general, the midpoint of the concentration-response curve, whichever way the signal moves) is 1140 nM (active).

On to `CC1CC(C)(C)NC(=S)N1CC(=O)N(C)Cc1ccccc1` (stereo not drawn), for which the “activity change” value was -1.12% (inactive). For the molecule `COc1cccc2c1C(=O)c1c(O)c3c(c(O)c1C2=O)C[C@@](O)(C(=O)CO)C[C@@H]3O[C@H]1C[C@H](N)[C@H](O)[C@H](C)O1`, the concentration at half-maximal activity (AC50) is 2400 nM (active).

With `COc1ccc(C)cc1NC(=O)C(OC(=O)c1cnccn1)c1ccccc1` (stereo not drawn), the “activity change” value is 0.816% (inactive). As to `Cc1nn(CC(=O)c2ccc(Br)s2)c(C)c1[N+](=O)[O-]`, the “activity change” value was 21.5% (inactive). Still for that read-out and setting: to `COc1cccc2[nH]c(C(=O)NC(C)c3ccccc3)cc12` (stereo not drawn) belongs 2.83% (inactive). Consider `O=c1[nH]c2c(s1)C=Nc1ccccc1N2`, for which the concentration at half-maximal activity (AC50) is 6390 nM (active). As for `O=C1/C(=C/c2ccco2)SC(=S)N1c1cccnc1`, the “activity change” value is 7.68% (inactive). Consider `O=C(N/N=C\c1ccc([N+](=O)[O-])o1)c1cncc(Br)c1`, for which the “activity change” value is 1.67% (inactive).

As to `O=C(O)c1[nH]c2ccccc2c1C(c1cc(Cl)cc([N+](=O)[O-])c1O)c1c(C(=O)O)[nH]c2ccccc12`, the “activity change” value was 5.18% (inactive).

As for `O=C1c2ccccc2C(=O)C1c1ccccn1`, the “activity change” value is -2.43% (inactive).

For the molecule `Cc1[nH][nH]c(=O)c1C(c1ccc(-c2ccc(Cl)c(C(=O)O)c2)o1)c1c(C)[nH][nH]c1=O`, the “activity change” value is -0.131% (inactive). Regarding `O=C(O)c1ccccc1NC(=O)c1cc(-c2ccccc2)nc2ccccc12`, the “activity change” value was 1.7% (inactive). In the case of `CN1CCc2c(sc(NC(=O)c3ccc4ccccc4c3)c2C(N)=O)C1`, the “activity change” value was -5.43% (inactive). With `CSc1n[nH]c(=O)n1-c1cccc(Cl)c1`, the “activity change” value is 4.23% (inactive).

Take `COc1ccc(N=C2SC(CC(=O)Nc3ccccc3)C(=O)N2Cc2ccco2)cc1` (stereo not drawn): the “activity change” value is 1.29% (inactive).

On to `CCN(CCCNC(=O)Cn1cc2c(n1)CCCC2)c1cccc(C)c1`, for which the “activity change” value was 1.96% (inactive). `CC(C)Cn1c(N)c(C(=O)CSc2nnc(-c3ccco3)n2C)c(=O)n(C)c1=O`: the “activity change” value is 0.267% (inactive).

Regarding `COc1ccc(C2(CNC(=O)CCC(=O)O)CCCC2)cc1OC`, the “activity change” value is -1.24% (inactive).

`O=C1CCCC(O)=C1N=Nc1ccc(C(=O)O)cc1`: the “activity change” value was 3.7% (inactive). Consider `CSc1ccc(/C=N/Nc2cccc(C(=O)O)c2)cc1`, for which the “activity change” value is 4.22% (inactive). Consider `CCNc1nc(NC(C)C)nc(NS(=O)(=O)c2ccc(N)cc2)n1`, for which the “activity change” value is 4.91% (inactive). Turning to `COCCN(C(=O)CN1CCCc2ccccc21)c1c(N)n(Cc2ccccc2)c(=O)[nH]c1=O`, the “activity change” value was 8.12% (inactive). On to `O=C(OCc1ccccc1)N1C=CC2CC1c1c(Cl)cccc12` (stereo not drawn), for which the “activity change” value was 2.87% (inactive). Regarding `O=C(/C=N/NC(=O)c1ccc(Cl)cc1Cl)c1ccccc1`, the “activity change” value was 3.49% (inactive). For the molecule `O=S(=O)(O)c1cc(O)c(N=Nc2ccc(O)cc2O)c2ccccc12`, the “activity change” value is 4.5% (inactive).

In the case of `O=C(CN(Cc1ccccc1F)C(=O)c1csnn1)NCc1ccc2c(c1)OCO2`, the “activity change” value is 5.17% (inactive). Regarding `CCCCNc1c2c3c(cccc3n(C)c1=O)C(=O)c1ccccc1-2`, the AC50 was 2250 nM (active).

Consider `NC1=NC[C@@H](Cc2ccc(O)cc2)N1CCc1cc(C(F)(F)F)cc(C(F)(F)F)c1`, for which the “activity change” value was 4.46% (inactive). Regarding `O=C(Cn1c2ccccc2c2nc3n(c(=O)c21)CCS3)Nc1ccccc1C(F)(F)F`, the “activity change” value is 20.6% (inactive). In the case of `COc1c2c(nc3occc13)C(CCC(C)(C)O)(OC)C(O)CC2` (stereo not drawn), the “activity change” value was 4.96% (inactive). Regarding `O=C(O)c1ccc(-n2cccc2/C=C2/SC(=O)N(CC(=O)N3CCCC3)C2=O)cc1`, the “activity change” value was -3.47% (inactive). Same read-out and setting: to `COc1ccc(NC(=O)COC(=O)c2c(-c3ccccc3)noc2C)cc1` belongs 5.5% (inactive); to `O=C(O)c1cccc(-n2cccc2/C=C2/NC(=O)N(c3ccc(Cl)cc3)C2=O)c1`, 9.15% (inactive). Turning to `O=C1NC(=S)S/C1=C\C=C\c1ccc([N+](=O)[O-])o1`, the “activity change” value is 6.23% (inactive).
